From paper PMC4336329 (PLoS ONE, 2015)
Screen size: about 310,000 compounds; about 2,200 (0.71%) showed an effect of 50% or more. Effects have a minus sign here. Only a selection was taken, and strong results are over-represented in it overall.

biological target: human ether-à-go-go-related gene (hERG) potassium channel (human, UniProt Q12809); assay: primary screen, population patch clamp on CHO cells stably expressing hERG; higher = less effect of the substance
Sequence (Q12809 whole entry, looked up): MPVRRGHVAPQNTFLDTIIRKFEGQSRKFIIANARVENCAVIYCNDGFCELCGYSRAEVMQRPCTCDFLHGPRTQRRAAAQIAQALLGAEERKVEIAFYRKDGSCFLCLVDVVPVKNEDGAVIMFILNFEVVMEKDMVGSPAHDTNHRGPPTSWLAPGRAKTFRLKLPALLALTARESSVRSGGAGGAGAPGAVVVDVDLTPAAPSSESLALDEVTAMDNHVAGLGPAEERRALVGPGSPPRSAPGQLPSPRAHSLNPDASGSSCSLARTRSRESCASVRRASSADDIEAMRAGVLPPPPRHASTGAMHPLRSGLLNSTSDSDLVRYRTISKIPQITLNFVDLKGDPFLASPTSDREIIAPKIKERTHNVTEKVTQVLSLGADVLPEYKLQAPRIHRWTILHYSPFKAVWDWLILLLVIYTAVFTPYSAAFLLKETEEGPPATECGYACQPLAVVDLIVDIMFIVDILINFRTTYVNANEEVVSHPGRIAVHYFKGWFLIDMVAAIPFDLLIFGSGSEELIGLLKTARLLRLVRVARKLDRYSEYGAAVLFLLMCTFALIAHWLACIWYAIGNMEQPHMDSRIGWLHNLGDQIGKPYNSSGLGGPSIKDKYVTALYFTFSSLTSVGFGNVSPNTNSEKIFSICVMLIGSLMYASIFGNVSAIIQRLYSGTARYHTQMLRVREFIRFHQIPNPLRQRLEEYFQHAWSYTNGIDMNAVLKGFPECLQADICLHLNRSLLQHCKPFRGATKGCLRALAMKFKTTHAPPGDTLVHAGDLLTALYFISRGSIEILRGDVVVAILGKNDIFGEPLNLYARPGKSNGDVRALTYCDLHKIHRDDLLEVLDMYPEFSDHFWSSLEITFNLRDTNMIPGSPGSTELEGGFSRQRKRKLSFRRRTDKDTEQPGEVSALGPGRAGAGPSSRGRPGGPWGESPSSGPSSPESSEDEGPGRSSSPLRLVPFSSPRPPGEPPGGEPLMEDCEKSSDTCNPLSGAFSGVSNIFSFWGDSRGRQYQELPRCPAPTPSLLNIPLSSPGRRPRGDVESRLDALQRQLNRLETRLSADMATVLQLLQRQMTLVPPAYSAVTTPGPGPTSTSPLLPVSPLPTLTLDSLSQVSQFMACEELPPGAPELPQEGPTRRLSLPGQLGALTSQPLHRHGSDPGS

| SMILES | hERG current change (%, negative = inhibition) at 1uM |
| --- | --- |
| O=C(NNC(=S)Nc1ccc(F)cc1)c1ccccc1OC(F)F | 6.53% |
| CCCC(C)C(=O)OCC(=O)Nc1c(Br)cc(C)cc1Br (stereo not shown) | 9.86% |
| O=C(Cc1coc2cc3c(cc12)CCC3)NC1CCCCCCC1 | 0.112% |
| Clc1ccc(Oc2nc(N3CCOCC3)nc(N3CCOCC3)n2)c(C2CCCCC2)c1 | 10.6% |
| Cl.O=C(NC(=S)NC1CCN(Cc2ccccc2)CC1)c1ccc(F)cc1 | -57.5% |
| CCNC(=O)Nc1nc2ccccc2s1 | 8.72% |
| O=C(c1cc([N+](=O)[O-])ccc1Cl)N1CCN(c2ccc([N+](=O)[O-])cc2)CC1 | -58.8% |
| CN(Cc1cnn(C)c1)C(=O)c1ccc(OC2CCN(CCc3ccccc3)CC2)cc1 | -8.79% |
| CC1CN(C(=O)c2c([N+](=O)[O-])cnn2C)CC(C)O1 (stereo not shown) | 1.78% |
| O=C(CSc1ccc2nnc(-c3ccccn3)n2n1)N1CCOCC1 | 6.32% |
| O=C(N/C(=C\c1ccco1)C(=O)N1CCCC1)c1ccccc1 | 14.4% |
| Cc1ccccc1OCC(O)CN1CCN(CC(O)COc2ccccc2C)CC1 (stereo not shown) | -50.4% |
| OC(CNCCNc1ncccc1C(F)(F)F)COc1ccc(F)cc1 (stereo not shown) | -25.6% |
| Cc1cccc2c1-c1sc(C(=O)NCCCN3CCCC(C)C3)cc1CO2 (stereo not shown) | 16.2% |
| COCCC(=O)N1CCC(Oc2ccc(C(=O)N(C)CCCC3CCCC3)cc2)CC1 | -1.26% |
| CCN(CC)S(=O)(=O)c1ccc(C)c(NC(=O)CNCc2ccccc2OC)c1.O=C(O)C(=O)O | 20.9% |
| COc1ccccc1N(CC(O)CN1CCCCC1)S(=O)(=O)c1ccc(C)cc1 (stereo not shown) | 2.61% |
| CC1CCN(CCOCCOc2ccc(Br)cc2Cl)CC1.O=C(O)C(=O)O | -52% |
| CC1(C)C([N+](=O)[O-])C(c2ccc(O)cc2)NC(c2ccc(O)cc2)C1[N+](=O)[O-] (stereo not shown) | 10.3% |
| Cc1ccc(-n2c(SCC(N)=O)nnc2-c2ccccn2)cc1C | 13% |

| SMILES | hERG current change (%, negative = inhibition) at 1uM |
| --- | --- |
| Cc1ccc(S(=O)(=O)NC(C)C(=O)NC2CCCCCC2)cc1 (stereo not shown) | -2.05% |
| Cc1ccc(C)c(S(=O)(=O)NCC(=O)NCc2ccco2)c1 | 4.55% |
| Cc1ccc(Cn2c(SCCN3CCCCC3)nc3c2c(=O)n(C)c(=O)n3C)cc1 | -67.1% |
| COc1ccc2c(c1)C(NC(C)=O)C(=O)N2CCc1ccccc1 (stereo not shown) | 3.02% |
| CCOc1ccc(N2C(=O)CC(n3nc(C)cc3C)C2=O)cc1 (stereo not shown) | 3.53% |
| Cc1ccsc1C(=O)C1CCCN(Cc2cccn2-c2ccccn2)C1 (stereo not shown) | -81.7% |
| CCN1CCN(C(=O)Cn2ncc3c2-c2ccccc2OC3)CC1 | 0.123% |
| Cl.c1ccc(C(OCCN2CCNCC2)c2ccccc2)cc1 | 4.05% |
| COc1ccc(N2CCN(CCCNC(=O)c3ccc(CS(=O)(=O)c4ccc(OC)cc4)o3)CC2)cc1 | -43.1% |
| COc1ccc(C[C@H]2CN3C(=NC[C@@H]3C(C)C)N2C[C@H](C)NC(=O)c2ccc(C)c(Br)c2)cc1 | -41.9% |
| CCN1CCN(c2oc(COc3ccc(-c4ccccc4)cc3)nc2C#N)CC1 | 10.1% |
| COc1ccccc1N1CCN(Cc2nc(N)nc(Nc3ccccc3)n2)CC1 | -33.8% |
| O=C(NC1CCN(Cc2ccccc2)CC1)C1CCN(S(=O)(=O)c2ccc(Cl)cc2)CC1 | -16.9% |
| Cc1ccc(OCC(O)CN2CCC(Cc3ccccc3)CC2)c(C)c1.Cl (stereo not shown) | -49.9% |
| Cc1ccc(C(=O)N/C(=C\c2ccc(Cl)cc2)C(=O)NCCCN2CCOCC2)cc1 | -78.6% |
| CCN1CCN(c2ccc(NC(=O)c3cccc(F)c3)cc2Cl)CC1 | -8.27% |
| CN1C(=O)[C@@H]2[C@H](C1=O)[C@@H]1C(=O)Nc3ccccc3C(=O)N1[C@@H]2c1ccc(Br)cc1 | -16.7% |
| Cc1cc(C)cc(NC(=O)Cn2nnc(C(=O)NCc3ccccc3Cl)c2N)c1 | 13.6% |
| COc1ccc(NC(=O)NCCN2CCN(c3cc(OC)ccc3OC)CC2)cc1 | 13.5% |
| COc1cccc(CC2(CO)CCCN(Cc3ccccc3-c3ccco3)C2)c1 (stereo not shown) | -55.6% |

| SMILES | hERG current change (%, negative = inhibition) at 1uM |
| --- | --- |
| CCOc1ccc(OCCC(=O)Nc2ccc3c(c2)OCO3)cc1 | 11.1% |
| CCC(C)N(CCNC(=O)CC1Oc2ccccc2NC1=O)C1CCCCC1 (stereo not shown) | -35.6% |
| CCOC(=O)C1(CCOC)CCN(Cc2ccc(C(=O)OC)cc2)CC1 | 0.201% |
| CC(=O)Nc1ccc2c(c1)N(C(=O)CN(C)C)c1ccccc1CC2 | 9.16% |
| C/C(=N/NC(=O)c1cccnc1)C1=C(O)CC(C)(C)CC1=O | 18.4% |
| CC(=O)N1CCN(c2ccc(NC(=O)c3ccc(Cl)c([N+](=O)[O-])c3)cc2)CC1 | 5.32% |
| COc1ccc(C(=O)NC2CC2)cc1OC1CCN(Cc2ccccc2F)CC1 | -64.5% |
| CC[C@H]1CC2CN3CCc4c([nH]c5ccccc45)C(C(=O)OC)(C2)C13.Cl (stereo partly shown) | 7.18% |
| COc1ccccc1NS(=O)(=O)c1ccc(C)c(C(=O)NCC2CCCO2)c1 (stereo not shown) | -14.5% |
| O=C(NCc1ccco1)c1ccc2c(=O)n(Cc3ccco3)c(SCC(=O)N3CCCC3)nc2c1 | -66.9% |
| CC(OC(=O)/C(C#N)=C/c1ccc(N(C)C)cc1)C(=O)NCc1ccco1 (stereo not shown) | 6.56% |
| Cc1ccc(NC(=O)C(c2ccccc2)N2CCN(CC(=O)NC3CC3)CC2)cc1Cl (stereo not shown) | -2.31% |
| O=C(O)C(Cc1c[nH]c2ccccc12)NS(=O)(=O)c1ccc(Cl)c(C(F)(F)F)c1 (stereo not shown) | 7.86% |
| O=C(NCc1ccco1)C1CCN(c2nc3ccccc3n2Cc2ccccc2F)CC1 | -62.8% |
| O=C(CN=C1NS(=O)(=O)c2ccccc21)OCC(=O)c1ccccc1 | 10.8% |
| CCCC(O)(CCN1CCOCC1)c1ccc(Br)cc1.Cl (stereo not shown) | 7.3% |
| COc1ccccc1/C=C/CN1CCCC(CCC(=O)NCc2ccc(F)c(F)c2)C1 (stereo not shown) | -26.2% |
| O=C(C[n+]1cccc(C(=O)Nc2ccccc2)c1)c1ccc([N+](=O)[O-])cc1.[Br-] | -61% |
